Source: article PMC4336329 (PLoS ONE, 2015)
The campaign covered roughly 310,000 compounds. About 14,000 (4.5%) showed an effect of 50% or more. Effects have a minus sign here. Only a selection was taken, and strong results are over-represented in it overall.

What follows are compounds tested against human ether-à-go-go-related gene (hERG) potassium channel (human, UniProt Q12809) (assay: primary screen, population patch clamp on CHO cells stably expressing hERG; higher = less effect of the substance).
human ether-à-go-go-related gene (hERG) potassium channel, sequence (Q12809 whole entry, looked up): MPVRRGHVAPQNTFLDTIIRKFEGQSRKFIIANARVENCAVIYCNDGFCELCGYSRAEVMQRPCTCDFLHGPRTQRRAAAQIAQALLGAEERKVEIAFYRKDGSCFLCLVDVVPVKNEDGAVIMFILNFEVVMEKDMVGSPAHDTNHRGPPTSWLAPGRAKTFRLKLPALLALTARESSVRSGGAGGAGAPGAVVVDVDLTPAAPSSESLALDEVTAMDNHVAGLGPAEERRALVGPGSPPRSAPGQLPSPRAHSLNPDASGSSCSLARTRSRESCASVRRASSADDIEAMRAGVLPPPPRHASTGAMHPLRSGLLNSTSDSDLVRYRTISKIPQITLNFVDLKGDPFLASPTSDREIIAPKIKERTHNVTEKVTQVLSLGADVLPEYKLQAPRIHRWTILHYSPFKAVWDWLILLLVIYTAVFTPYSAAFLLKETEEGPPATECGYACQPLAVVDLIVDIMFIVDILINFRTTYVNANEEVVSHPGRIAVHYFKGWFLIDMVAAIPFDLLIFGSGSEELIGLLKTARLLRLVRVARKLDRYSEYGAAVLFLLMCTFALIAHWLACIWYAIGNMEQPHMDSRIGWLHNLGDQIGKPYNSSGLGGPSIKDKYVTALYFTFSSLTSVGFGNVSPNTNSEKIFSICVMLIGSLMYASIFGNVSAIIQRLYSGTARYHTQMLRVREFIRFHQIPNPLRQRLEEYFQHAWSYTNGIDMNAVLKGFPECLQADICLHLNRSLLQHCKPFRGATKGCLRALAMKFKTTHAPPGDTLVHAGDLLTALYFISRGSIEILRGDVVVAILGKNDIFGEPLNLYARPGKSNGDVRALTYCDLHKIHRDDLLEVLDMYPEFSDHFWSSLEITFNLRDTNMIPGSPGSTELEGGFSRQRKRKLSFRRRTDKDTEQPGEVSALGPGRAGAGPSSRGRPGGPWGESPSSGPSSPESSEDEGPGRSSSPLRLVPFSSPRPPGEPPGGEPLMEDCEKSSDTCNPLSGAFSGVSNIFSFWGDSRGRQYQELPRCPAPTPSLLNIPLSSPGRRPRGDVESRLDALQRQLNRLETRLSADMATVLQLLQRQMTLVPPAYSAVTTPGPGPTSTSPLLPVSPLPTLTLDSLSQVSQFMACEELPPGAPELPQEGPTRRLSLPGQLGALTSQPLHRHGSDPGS
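Also: peak tail current of the secondary pulse compared with the same well before compound.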

Structure (SMILES) | hERG current change (%, negative = inhibition) at 10uM
Cc1cc(NC(=O)CSc2nc(=O)n(CCN(C)C)c3c2CCCC3)no1 | -6.91%
CCn1cc(C(=O)N2CCn3c(nc4ccccc43)C2)c(=O)c2ccc(C)nc21 | -12.4%
CCC(=O)N1C(Cc2ccccc2)COC1(C)C (centres unmarked) | -73.4%
C/C(=C\c1ccco1)CN1CCC(N2CCC(C(=O)N3CCOCC3)CC2)CC1 | -78.9%
Cc1cc(C)cc(OCC(=O)Nc2ccc(N3CCN(C(=O)c4ccco4)CC3)cc2)c1 | -45.8%
CCCCNCCOCCSc1ccc(Cl)cc1.O=C(O)C(=O)O | -43.5%
CCn1c(O)c(N=NC(=O)c2cccnc2)c2cc(Br)ccc21 | -2.17%
COCCCn1c(=NC(C)=O)c(C#N)cc2c(=O)n3cccc(C)c3nc21 | -49.7%
COc1cc(Cl)c(CN2CCC(CO)(CCOc3ccccc3)CC2)cc1OC | -80.7%
CC(=O)C1=C(C)NC(SCC(N)=O)=C(C#N)C1C (centres unmarked) | 8.65%
CCNC(=O)CN(c1ccc(C)cc1)S(=O)(=O)c1ccc(SC)cc1 | -19%
Cc1nc(COc2ccc(C(=O)NCc3ccccc3CN3CCCCC3)cc2)cs1 | -52.5%
COc1cccc(C(=O)NCCCN2CCN(CCCNC(=O)c3cccc(OC)c3)CC2)c1 | -85.4%
CCCC(OC(=O)CC1Sc2ccccc2NC1=O)C(=O)NCc1ccco1 (centres unmarked) | -13.8%
O=C(CCC(=O)N1CCOc2ccccc21)NCCc1ccccc1 | -6%
CCCCCn1c(=NC(=O)c2ccco2)c(C(=O)OCC)cc2c(=O)n3ccccc3nc21 | -73.5%
CC(=O)N1c2ccc(S(=O)(=O)N3CCC(C(=O)NC4CCC(C)CC4)CC3)cc2CC1C (centres unmarked) | 17.3%
Cc1c(C(=O)N2CCN(c3ccc(F)cc3)CC2)sc2ncnc(N3CCN(c4ccccn4)CC3)c12 | -65.1%
Cc1ccc(-n2cc(CNCCCN3CCCC3=O)c(-c3ccc(F)cc3)n2)cc1 | -72.1%
Cc1ccc(S(=O)(=O)Nc2c(C)n(C)n(-c3ccccc3)c2=O)cc1 | 9.73%
O=C(/C=C/c1ccccc1)OCC(=O)N1CCCC1 | 0.185%

Structure (SMILES) | hERG current change (%, negative = inhibition) at 10uM
OCCC1CN(Cc2c(O)ccc3ccccc23)CCN1CCc1ccccc1 (centres unmarked) | -27.1%
Cc1ccc2c(c1)C(O)(CC(=O)c1ccc(C)s1)C(=O)N2 (centres unmarked) | 21.4%
CCC(=O)c1ccc(OCC(=O)N2CCc3cc(OC)c(OC)cc3C2)cc1 | -33.2%
Cc1ccc(-c2nc3c(c(=O)c4ccccc4n3C)c(=O)n2Cc2ccco2)cc1 | 2.18%
CCOC(=O)N1CCN(CC(O)COc2ccc(-c3ccccc3)cc2)CC1.Cl (centres unmarked) | -60.3%
O=C(O)C(=O)O.O=S(=O)(c1ccc(Cl)cc1)N1CCC(N2CCOCC2)CC1 | -11.5%
Cc1c(CC(=O)NCCCCCC(=O)O)c(=O)oc2cc3c(cc12)CCC(C)(C)O3 | 9.83%
CC(C(=O)O)n1cc(Cl)cn1 (centres unmarked) | 8.82%
O=C(/C=N/O)Nc1ccccc1C(=O)O | -13.7%
O=C(CN1CCN(Cc2ccccc2)CC1)N/N=C/c1ccccc1F | -29.3%
CC(C)OC(=O)NCCOC(=O)Nc1ccccc1Cl | 21.6%
O=C(COc1ccc(F)cc1)c1ccc2c(c1)CCCC2 | -5.65%
C/C=C/c1ccc(OCC(=O)N2CCc3cc(OC)c(OC)cc3C2)c(OC)c1 | -12.4%
COc1ccc(C(=O)NCC(=O)N/N=C/c2cccc(OC(=O)c3ccco3)c2)cc1OC | 21.6%
Cc1ccc2c(c1)c1nnc(SCC(=O)Nc3ccc(N(C)C)cc3)nc1n2CC(=O)O | 6%
COC(=O)c1ccc(NC(=O)CCN2CCN(CCC(=O)Nc3ccc(C(=O)OC)cc3)CC2)cc1 | -15.4%
CCCn1c(C(O)c2ccc(C)cc2)nc2ccccc21 (centres unmarked) | 15.8%
CCOC(=O)C1(CC2CCCCO2)CCN(Cc2nc3ccccc3[nH]2)CC1 (centres unmarked) | -19.5%
CCOC(=O)C1CCN(C(C)C(=O)c2c(C)[nH]c3cc(C)ccc23)CC1 (centres unmarked) | -76.7%
O=C(COc1ccc(Cl)cc1)NNC(=O)CSc1nncs1 | 8.43%
OCC1(CCOc2ccccc2)CCN(CC2=Cc3cc(Cl)ccc3OC2)CC1 | -21.9%

Structure (SMILES) | hERG current change (%, negative = inhibition) at 10uM
Cc1ccc(S(=O)(=O)N(C)C)cc1-n1c(SCC(=O)Nc2ccc(F)c(F)c2F)nc2ccccc2c1=O | 8.58%
COc1ccc(C(=O)C2CCN(CC(=O)Nc3ccc(C)cc3)CC2)cc1 | -53.4%
CC(=O)Nc1ccc(NC(=O)CSc2nnc3ccc(-c4ccc(F)cc4)nn23)cc1 | 16.8%
COc1cc(OC)cc(C(=O)NCC(=O)N2CCCCC2)c1 | 9.25%
N#CC(CCN1CCOCC1)(c1ccccc1)c1ccccc1 | -20.8%
COc1cc(CNCCN2CCOCC2)ccc1OCc1c(Cl)cccc1Cl.Cl | -50.6%
CCOC(=O)c1ccc(N=Cc2nc3ccccc3n2C)cc1 | 7.61%
O=C(c1cccc([N+](=O)[O-])c1)N1CCCN(C(=O)c2cccc([N+](=O)[O-])c2)CC1 | -42%
CCOc1cccc(C(=O)NC(=S)Nc2ccc(N3CCN(CC)CC3)cc2)c1 | -72.1%
CCCCNCCCOc1cc(Cl)ccc1Cl.O=C(O)C(=O)O | -54.3%
CC(=O)N1CCC2(CC1)C(C#N)=C(N)OC1=C2C(=O)CC(C)(C)C1 | 8.09%
COc1ccccc1Nc1nnc(SCc2cc(=O)n3cc(C)ccc3n2)s1 | -12.8%
CNC(=O)NC(=O)CSc1nnc(-c2ccco2)n1Cc1ccccc1 | -8.53%
CC(Nc1nc(-c2cccc(Br)c2)cs1)c1nc2cc(Cl)c(N3CCCCC3)cc2n1CCOCCO (centres unmarked) | -19.1%
Cc1ccc(NC(=O)CSc2nnc(-c3ccccn3)n2N)cc1F | -48.5%
COc1ccc(N(C(C)=O)C2C=CS(=O)(=O)C2)c(OC)c1 (centres unmarked) | 9.14%
Cc1csc2ncnc(NC3CCN(Cc4ccccc4)CC3)c12 | -65.5%
Cc1ccccc1CSc1nnc2ccc(-c3ccncc3)nn12 | -20.8%
CCCNC(=O)C1(CC2CC(c3ccccc3)=NO2)CCNCC1 (centres unmarked) | 23.5%
COc1ccc(N2CC(C(=O)Nc3ccccc3C(=O)NCc3ccco3)CC2=O)cc1 (centres unmarked) | -42%
Cc1c(-c2cccc(Cl)c2)nc2ccccc2c1C(=O)N1CCC2(CC1)OCCO2 | -47.4%

Structure (SMILES) | hERG current change (%, negative = inhibition) at 10uM
O=C(Nc1ccccc1N1CCOCC1)c1ccc([N+](=O)[O-])o1 | -17.9%
Cl.Clc1cccc(Nc2nc(N3CCOCC3)nc(N3CCOCC3)n2)c1 | 16.9%
O=C(c1ccco1)N1CCN(c2nc3ccccc3c(=O)n2-c2ccccc2)CC1 | -54.9%
CCN(CC)C(=O)CSc1nc2c(sc(=S)n2-c2ccccc2)c(=O)n1Cc1ccco1 | -78.7%
Cc1ccc(C(=O)NC(C)CCc2ccccc2)cc1[N+](=O)[O-] (centres unmarked) | -13.9%
COc1ccc(/C(N)=N/OC(=O)c2ccc(C)c([N+](=O)[O-])c2)cc1 | -6.61%
COc1ccc(NC(=O)c2ccc(NC(=O)COC(=O)CC(NC(=O)c3ccccc3Cl)c3ccccc3)cc2)cc1 (centres unmarked) | -2.55%
O=C(O)/C=C/c1ccc(O)c(O)c1 | 13.1%
COCCN=C1NN=C(c2ccc(C)c([N+](=O)[O-])c2)CS1 | 11.7%
CN(C)CCCN(C(=O)CCc1ccccc1)c1nc2ccc(Br)cc2s1.Cl | -3.24%
COCC(C)N1CCC(Oc2ccc(C(=O)N3CCCC3)cc2)CC1 (centres unmarked) | 5.11%
CS(=O)(=O)N1CCN(C/C=C/c2ccccc2)CC1 | 7.98%
CC(C)(C)c1ccc(OCCNC(=S)NC(=O)c2cccnc2)cc1 | -16.3%
CC(C)N(Cc1ccccc1)C(=S)Nc1ccc(F)cc1 | -3.42%
CC(C)(C)OC(=O)N1CCC(c2c(C(=O)O)cnn2-c2ccccc2)CC1 | 11%
O=C(Nc1nnc(-c2ccc(Cl)cc2)o1)c1ccc(N2C(=O)CCC2=O)cc1 | 12.9%
CCOc1ccc(S(=O)(=O)/N=C(\N)c2ccccc2)cc1 | -7.03%
O=C(CN1C(=O)C2CC=CCC2C1=O)Nc1cc(C(F)(F)F)ccc1N1CCCC1 (centres unmarked) | -24.6%
OC(CN1CCOCC1)Cn1c(-c2cccc(Cl)c2)nc2ccccc21 (centres unmarked) | -21.3%
Cc1ccc(Oc2nc3ccccc3n3cccc23)cc1 | -10.1%
